Test results as given in PubChem BioAssay.

System: Inhibin beta A chain (activin A)
Experiment: small molecules binding activin A – biochemical, small-molecule microarray, 635 nm fluorescence scan, primary screen (AID 1107);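 note: mouse activin A protein probed at 4.33 µg/mL on printed slides; score merges bound-protein fluorescence near 667 nm with spot signal-to-noise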
Conditions: INHBA, higher = more signal

**Q.** Which composite z-score does the source give for `Cc1ccc(S[C@]2(C(=O)NCCN3CCOCC3)CC(=O)N(Cc3ccccc3Cl)[C@@H]2c2ccc(CO)cc2)cc1` here?
**A.** The composite z-score was 0.425.

**Q.** Which composite z-score does the source give for `C[C@@]1([C@@H](NC(=O)c2ccccc2)c2ccc(-c3ccccc3)cc2)C[C@H]1C1CCCCC1` here?
**A.** Its composite z-score is 1.09.

**Q.** How did the composite z-score turn out when `COc1ccc(COC2OC[C@]3(C)[C@H]4C5=C(CN3C(=O)OC(C)(C)C)[C@H](C)C(CO)C(CO)C5CC[C@@H]24)cc1` (some centres not stated) was run?
**A.** Its composite z-score is 0.797.

**Q.** `C=C(/C(=C/C[C@@H](OC(C)=O)c1ccc(OCCO)cc1)c1cnc2ccccc2c1)C(C)C` was tested. Which composite z-score did it give?
**A.** Its composite z-score is 1.5.

**Q.** With `C=CCOC(=O)[C@@H]1[C@H]2C(=O)O[C@H](c3ccccc3)[C@H](c3ccccc3)N2[C@H](c2ccc(OCCOC(=O)[C@@H]3C[C@@H]4C(=O)N[C@@H](Cc5ccccc5)C(=O)N4[C@@H]3c3ccc(O)cc3)cc2)[C@@]12C(=O)Nc1ccc(I)cc12` as the compound, how does the composite z-score read?
**A.** Its composite z-score is 0.518.

**Q.** How did the composite z-score turn out when `CCCCCC1=C2CNC(CCC)(C(=O)OC)C=C2C(C)C1=O` (configuration not stated) was run?
**A.** The composite z-score was 1.14.

**Q.** Which composite z-score does the source give for `C=C(C)C1C(=C)CN([C@H](CO)c2ccccc2)C1=O` (some centres not stated) here?
**A.** Its composite z-score is 1.36.

**Q.** `O=C1C2C=CC(C(O)c3ccc(F)cc3)N(Nc3ccccc3F)C2C(=O)N1c1ccccc1` (configuration not stated) was tested. Which composite z-score did it give?
**A.** The composite z-score was 0.503.

**Q.** `CCOc1cc(C(O)C2C=CC3C(=O)N(c4ccccc4)C(=O)C3N2Nc2ccccc2)ccc1O` (configuration not stated) was tested. Which composite z-score did it give?
**A.** The composite z-score was 0.829.

**Q.** Which composite z-score does the source give for `CCCCCN1CC=CC23O[C@@H]4/C=C\CCCOC(=O)C4[C@H]2C(=O)N(C(CO)C(C)C)[C@@H]3C1=O` (some centres not stated) here?
**A.** The composite z-score was 1.05.

**Q.** For `CC(CO)N1C(=O)[C@@H]2C3C(=O)OCCC/C=C\[C@H]3OC23C=CCN(c2ccc4ccccc4c2)C(=O)[C@@H]13` (some centres not stated), which composite z-score is on record?
**A.** The composite z-score was -0.107.

**Q.** Which composite z-score does the source give for `COCCCNC(=O)C1N=C(c2ccc(OCCCO)cc2)N(c2ccccc2)O1` (configuration not stated) here?
**A.** Its composite z-score is -0.6.
